# Assay results published in PubChem BioAssay AID540359 (Broad Institute, 2011).
# Results with a measured potency or affinity are listed apart. Activity calls are given as the source filed them. No rule for the calls is given here.
# Target: UDP-galactopyranose mutase (Mycobacterium tuberculosis (strain ATCC 25618 / H37Rv)) (UniProt P9WIQ1)
# Assay: UDP galactopyranose mutase inhibitors, Mycobacterium tuberculosis, cherry pick dose confirmation (AID 540359)
# Settings: purified UGM enzyme, plate reader activity; series mostly up to 50 µM
# Chain of UDP-galactopyranose mutase (Mycobacterium tuberculosis (strain ATCC 25618 / H37Rv)) (P9WIQ1 whole entry, looked up): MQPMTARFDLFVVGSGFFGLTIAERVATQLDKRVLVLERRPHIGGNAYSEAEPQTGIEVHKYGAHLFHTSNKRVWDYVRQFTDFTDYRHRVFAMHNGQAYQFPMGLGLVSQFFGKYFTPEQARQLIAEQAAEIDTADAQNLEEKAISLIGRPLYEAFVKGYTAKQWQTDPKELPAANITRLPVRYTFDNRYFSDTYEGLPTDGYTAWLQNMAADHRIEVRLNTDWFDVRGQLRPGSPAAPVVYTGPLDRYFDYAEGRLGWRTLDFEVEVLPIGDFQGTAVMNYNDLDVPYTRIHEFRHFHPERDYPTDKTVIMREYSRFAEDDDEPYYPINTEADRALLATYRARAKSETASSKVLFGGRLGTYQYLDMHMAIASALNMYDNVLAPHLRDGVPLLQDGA
row,Compound,outcome
1,N=c1n(CCN2CCCC2)c2ccccc2n1CC(O)c1ccco1 (stereo not drawn),inactive
2,CCN(C(=O)COC(=O)c1cc(Cl)ccc1OC)c1c(N)n(Cc2ccccc2)c(=O)[nH]c1=O,inactive
3,COc1ccc(CCn2c(=N)c(S(=O)(=O)c3ccc(C)cc3)cc3c(=O)n4ccccc4nc32)cc1,inactive
4,CCC1=NN2C(=N)/C(=C\c3cccn3-c3ccc(OC)cc3)C(=O)N=C2S1,inactive
5,O=C(NC(=S)Nn1cnnc1)c1ccccc1Cl,inactive
6,COC(=O)C1=CC(C(=O)c2cccs2)=NN(c2ccc(OC)cc2)C1C(=O)OC (stereo not drawn),inactive
7,COc1cccc(/C=N/n2c(-c3ccco3)nc3ccccc3c2=O)c1OC,inactive
8,COc1ccccc1NC(=O)C1CCN(S(=O)(=O)c2cccs2)CC1,inactive
9,CCc1ccc(C(CC(=O)c2ccc(Cl)cc2)C(=O)O)cc1 (stereo not drawn),inactive
10,N#CCCN(CCC#N)C(=O)C1c2ccccc2Oc2ccccc21,inactive
11,NC(=O)c1c(NC(=O)C2COc3ccccc3O2)sc2c1CCN(Cc1ccccc1)C2 (stereo not drawn),inactive
12,CC(=O)NC(Cc1ccccc1)C(=O)OCC(=O)c1ccccc1 (stereo not drawn),inactive
13,Cc1nn(-c2ccccc2)c(Cl)c1C(=O)NCC1CCCO1 (stereo not drawn),inactive
14,CCOc1ccc(/C(CCC(=O)O)=N/NC(=O)c2cccc(S(=O)(=O)Nc3ccccc3OC)c2)cc1,inactive
15,Cc1ccc(NC(=O)/C(C#N)=C/c2ccc(C)s2)c(C)c1,inactive
16,CCOc1ccc(C(=O)NC(=S)Nc2cccnc2)cc1,inactive
17,CCOc1ccc(C(C(=O)NC2CCCC2)N(C(=O)CNC(=O)c2ccco2)c2cccnc2)cc1 (stereo not drawn),inactive
18,COc1cc(OC)cc(C(=O)Nc2cc(C)nn2-c2ccccc2)c1,inactive
19,C=CCn1ccc(=NC=C(C#N)C#N)c2ccccc21,inactive
20,COc1cc2c3nnc(-c4ccc(F)cc4)c-3cn(Cc3ccc(C)cc3)c2cc1OC,inactive
21,CCOC(=O)c1cnc2ccc(Cl)cc2c1NCCN(C)C,inactive
22,O=S(=O)(Nc1cccnc1Cl)c1ccc(F)cc1,inactive
23,COc1cc(N2CCCC2)c(OC)cc1/C=C(/C#N)c1ccc(Br)cc1,inactive
24,COc1ccc(/C=C/C(=O)OCC(=O)NC2CCCCCC2)cc1OC,inactive
25,COc1ccc(-n2c(O)c(/C=C3\C=Nc4ccc(Br)cc43)c(=O)[nH]c2=O)cc1,inactive
26,CCc1ccc2c(c1)C(c1ccc([N+](=O)[O-])cc1)=NNC(c1ccc(Br)cc1)=N2,inactive
27,Cc1n[nH]c(=O)c2c(NC(=O)CSc3nnc(-c4ccco4)n3C)oc(C)c12,inactive
28,Cc1ccc(-c2nc3sc(C#N)c(N)n3c(=O)c2C#N)cc1,inactive
